# Results reported in PubChem BioAssay (NCI).
# Where “and” joins values, the source holds several entries; their conditions need not be identical. Identical values can stand only once. Compounds without any hit were thinned out: in the full panel of roughly 83,000, 20% have a hit.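 Growth was measured after 48 h exposure to one concentration of compound in 96-well plates. Values under 10 count as active.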 Calls of active or inactive are those of the source.
# Tested on: HL-60(TB) leukemia
# Test: NCI-60 one-dose screen, 48 h (100 = growth as untreated, 0 = no growth, -100 = all killed)
compound,measurement,setting,value
CC1=C(/C=C/C(C)=C/C=C/C(C)=C/CO)C(C)(C)CCC1,growth,10 µM unless noted,103% (inactive)
Cc1ccc2[nH]c(=O)cc(-n3nncc3Cn3c4ccccc4c4ccccc43)c2c1,growth,10 µM unless noted,107% (inactive)
COc1cccc(NC(=O)Cn2cc(CN3CCN(c4ccnc5cc(Cl)ccc45)CC3)nn2)c1,growth,10 µM unless noted,124% (inactive)
COc1ccc(-c2nc3cc(C(=O)NCc4ccccc4)ccc3n2C2CCCCC2)cc1,growth,10 µM unless noted,71.1% (inactive)
CCOC(=O)c1sc(-c2ccc(OS(=O)(=O)c3ccc(Br)s3)c(C=O)c2)nc1C,growth,10 µM unless noted,20% (inactive)
COc1ccc(OC)c(-c2c(C#N)c(-c3cccs3)nc3c2c(-c2ccccc2)nn3-c2ccccc2)c1,growth,10 µM unless noted,107% (inactive)
COc1ccc(Nc2ccnc(N3CCN(c4ccnc5cc(Cl)ccc45)CC3)n2)cc1,growth,10 µM unless noted,-16.8% (active)
O=C(O)C1C(c2ccccc2)c2ccccc2C(O)C1CO (centres undefined),growth,10 µM unless noted,102% (inactive)
O=C(Nc1cccc(-n2cc(-c3ccncc3)c(-c3ccc(O)c(Cl)c3)n2)c1)Nc1ccc(Cl)c(Cl)c1,growth,10 µM unless noted,-13.2% (active)
O=[N+]([O-])c1ccc(NS(=O)(=O)c2cc(Cl)ccc2Cl)c2ccccc12,growth,10 µM unless noted,33.4% (inactive)
Oc1c(Cl)cc(Cl)c2ccc(Cn3cc(-c4ccc(C(F)(F)F)cc4)nn3)nc12,growth,10 µM unless noted,-24.9% (active)
O=C(CNc1nnc(-c2cccnc2SCc2ccccc2)s1)Nc1nc(Cl)cc(Cl)n1,growth,10 µM unless noted,96.2% (inactive)
COc1ccc(-c2ccc(-c3ccc(C(=N)N)s3)s2)cc1,growth,10 µM unless noted,-61.1% (active)
CC(=O)Nc1nc(C)c(C(=O)NNC=O)s1,growth,10 µM unless noted,104% (inactive)
CCOC(=O)CNC(=O)CCCCSc1ncnc2nc[nH]c12,growth,10 µM unless noted,91.1% (inactive)
CCNC(=O)c1ccc2c(c1)nc(-c1ccc(Cl)cc1)n2-c1cc(C(C)(C)C)[nH]n1,growth,10 µM unless noted,4.73% (active)
CCSc1nc(Cl)c(C#N)c(-c2ccc(F)cc2)n1,growth,10 µM unless noted,81.3% (inactive)
Nn1c(Nc2ccc(S(=O)(=O)Nc3ncccn3)cc2)nnc(/C=C/c2c(O)ccc3ccccc23)c1=O,growth,10 µM unless noted,86.1% (inactive)
CCOC(=O)/C=C1\S/C(=N\Nc2cc(=O)[nH]c3ccc(Cl)cc23)N(c2ccccc2)C1=O,growth,10 µM unless noted,0.175% (active)
O=C1/C(=C/c2ccc(F)cc2)COc2ccc(O)cc21,growth,10 µM unless noted,19.1% (inactive)
CC(=O)Nc1ccc(OC(C)=O)cc1,growth,10 µM unless noted,-9.02% (active) and 104% (inactive)
COc1ccc(-c2ccc3cnc4sc(-c5ccc(OC)cc5)nc4c3n2)cc1,growth,10 µM unless noted,95.3% (inactive)
O=CC1(C2(C=O)c3ccccc3-c3ccccc32)c2ccccc2-c2ccccc21,growth,10 µM unless noted,-52.3% (active)
Cc1cc(/C=C\c2ccc3ccccc3[n+]2C)c(O)c2ncccc12,growth,10 µM unless noted,-22.4% (active)
COC(=O)c1ccc([N+](=O)[O-])c(C)c1,growth,10 µM unless noted,85.5% (inactive)
COc1ccc(-c2cc(-c3cc4ccccc4oc3=O)n(-c3ccccc3)n2)cc1,growth,10 µM unless noted,91.6% (inactive)
CCOc1ccc(C(=O)Cc2ccccc2)cc1,growth,10 µM unless noted,97.4% (inactive)
CCc1ccccc1-n1c(N)c(C#N)c(-c2ccc(OC)c(OC)c2)c(C#N)c1=O,growth,10 µM,113% (inactive)
same,growth,100 µM,122% (inactive)
Cc1[nH]c(-c2nc3ccccc3[nH]2)c(C)c1C(=O)NC(C)C1CCCCC1 (centres undefined),growth,10 µM,98.3% (inactive)
same,growth,100 µM,-83.4% (active)
CC(=O)/C=C/c1ccc(N(C)Cc2ccc(C(C)(C)C)cc2)cc1,growth,10 µM,53.9% (inactive)
same,growth,100 µM,-48.9% (active)
CC#C[C@]1(O)CC[C@H]2[C@@H]3CCC4=CC(=O)CCC4=C3[C@@H](c3ccc4c(c3)OCO4)C[C@@]21C,growth,10 µM,67.5% (inactive)
same,growth,100 µM,-22.9% (active)
COc1ccc(C(=O)/C=C/c2ccc(OCc3cccc(C(F)(F)F)c3)c(OC)c2)cc1OC,growth,10 µM,36.4% (inactive)
same,growth,100 µM,-17.8% (active)
O=C(NNc1ccc(-c2ccccc2)nn1)c1ccccc1,growth,10 µM unless noted,98.8% (inactive)
COC(=O)CCOc1ccccc1,growth,10 µM unless noted,102% (inactive)
